Test results published in PubChem BioAssay AID1159580 (chemical genetic matrix, 2015).
“And” between values parts separate entries of the source, which are not always exact repeats. Identical values can stand only once. Screen size: about 5,500 compounds; about 2,000 (36%) were called active. About 18% were inconclusive and are not listed. Rule as the data show it: active = normalized growth mostly below about 0.91 (no sharp cut-off); inconclusive = no clear call, values can overlap the other calls; inactive = mostly above about 0.92. Some of the results follow.

Test: chemical genetic growth profiling, strain panel (AID 1159580);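 also: tested at 20 µM; growth read once vehicle control cultures reached saturation at 30 °C; 1 = growth at the plate median or of vehicle wells; lower values mean less growth of the strain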
Details: growth OD

Measured: normalized growth

CN(C)CCCN1c2ccccc2Sc2ccccc21
inactive: S. cerevisiae deletion strains, locus YJR075W, strain HOC1, active compounds read low 0.995 and 1 | S. cerevisiae deletion strains, locus YKL009W, strain mrt4, active compounds read low 1.02 | S. cerevisiae deletion strains, locus YKL068W, active compounds read low 1.01 | S. cerevisiae deletion strains, locus YKL085W, strain MDH1 (second series), active compounds read low 1 | S. cerevisiae deletion strains, locus YKL085W, strain MDH1, active compounds read low 1 | S. cerevisiae deletion strains, locus YKL160W, strain elf1, active compounds read low 1.04 | S. cerevisiae deletion strains, locus YKL190W, strain CNB1, active compounds read low 1 | S. cerevisiae deletion strains, locus YKR001C, strain vps1, active compounds read low 1.02 | S. cerevisiae deletion strains, locus YKR026C, strain gcn3, active compounds read low 0.989 | S. cerevisiae deletion strains, locus YKR091W, strain srl3, active compounds read low 0.984 | S. cerevisiae deletion strains, locus YLL001W, strain dnm1, active compounds read low 0.978 | S. cerevisiae deletion strains, locus YLL026W, active compounds read low 0.98 | S. cerevisiae deletion strains, locus YLL041C, strain sdh2, active compounds read low 0.99 | S. cerevisiae deletion strains, locus YLR027C, strain aat2, active compounds read low 0.999 | S. cerevisiae deletion strains, locus YLR039C, strain RIC1, active compounds read low 1.19 | S. cerevisiae deletion strains, locus YLR058C, strain SHM2, active compounds read low 1 | S. cerevisiae deletion strains, locus YLR102C, strain apc9, active compounds read low 1.01 | S. cerevisiae deletion strains, locus YLR113W, strain HOG1, active compounds read low 1.01 | S. cerevisiae deletion strains, locus YLR221C, strain rsa3, active compounds read low 0.992 | S. cerevisiae deletion strains, locus YLR258W, strain gsy2, active compounds read low 0.983 | S. cerevisiae deletion strains, locus YLR262C, strain YPT6 (second series), active compounds read low 1.01 | S. cerevisiae deletion strains, locus YLR262C, strain YPT6, active compounds read low 1.23 | S. cerevisiae deletion strains, locus YLR268W, strain sec22, active compounds read low 1.01 | S. cerevisiae deletion strains, locus YLR320W, strain mms22, active compounds read low 0.996 | S. cerevisiae deletion strains, locus YLR330W, strain CHS5, active compounds read low 1.01 | S. cerevisiae deletion strains, locus YLR342W, strain FKS1 (second series), active compounds read low 0.99 | S. cerevisiae deletion strains, locus YLR342W, strain FKS1, active compounds read low 0.977 | S. cerevisiae deletion strains, locus YLR357W, strain rsc2, active compounds read low 0.989 | S. cerevisiae deletion strains, locus YLR370C, strain arc18, active compounds read low 1 | S. cerevisiae deletion strains, locus YLR371W, strain rom2, active compounds read low 1.01 | S. cerevisiae deletion strains, locus YLR384C, strain iki3, active compounds read low 0.997 | S. cerevisiae deletion strains, locus YLR418C, strain cdc73, active compounds read low 0.988 | S. cerevisiae deletion strains, locus YML016C, strain PPZ1, active compounds read low 1.01 | S. cerevisiae deletion strains, locus YML032C, strain rad52, active compounds read low 1.01 | S. cerevisiae deletion strains, locus YML120C, strain ndi1, active compounds read low 0.99 | S. cerevisiae deletion strains, locus YML124C, strain tub3, active compounds read low 1.01 | S. cerevisiae deletion strains, locus YMR058W, strain fet3, active compounds read low 0.982 | S. cerevisiae deletion strains, locus YMR078C, strain ctf18, active compounds read low 1.01 | S. cerevisiae deletion strains, locus YMR125W, strain sto1, active compounds read low 0.947 | S. cerevisiae deletion strains, locus YMR129W, active compounds read low 1 | S. cerevisiae deletion strains, locus YMR205C, strain PFK2, active compounds read low 1 | S. cerevisiae deletion strains, locus YMR223W, strain ubp8, active compounds read low 0.999 | S. cerevisiae deletion strains, locus YMR231W, strain pep5, active compounds read low 0.986 | S. cerevisiae deletion strains, locus YMR263W, strain SAP30, active compounds read low 0.999 and 0.981 | S. cerevisiae deletion strains, locus YMR307W, strain GAS1, active compounds read low 1.03 and 1.02 | S. cerevisiae deletion strains, locus YNL067W, strain RPL9B, active compounds read low 0.988 | S. cerevisiae deletion strains, locus YNL071W, strain lat1, active compounds read low 0.996 | S. cerevisiae deletion strains, locus YNL128W, strain TEP1, active compounds read low 1.01 and 0.994 | S. cerevisiae deletion strains, locus YNL153C, strain GIM3, active compounds read low 1.09 | S. cerevisiae deletion strains, locus YNL175C, strain NOP13, active compounds read low 0.983 | S. cerevisiae deletion strains, locus YNL183C, strain NPR1, active compounds read low 0.965 | S. cerevisiae deletion strains, locus YNL209W, strain ssb2, active compounds read low 0.971 | S. cerevisiae deletion strains, locus YNL224C, strain SQS1, active compounds read low 1.01 | S. cerevisiae deletion strains, locus YNL233W, strain BNI4, active compounds read low 1.01 | S. cerevisiae deletion strains, locus YNL248C, strain rpa49, active compounds read low 0.976 | S. cerevisiae deletion strains, locus YNL250W, strain rad50, active compounds read low 1.01 | S. cerevisiae deletion strains, locus YNL271C, strain bni1, active compounds read low 1.01 | S. cerevisiae deletion strains, locus YNL298W, strain CLA4, active compounds read low 1 | S. cerevisiae deletion strains, locus YNL307C, strain MCK1, active compounds read low 1.02 | S. cerevisiae deletion strains, locus YNL322C, strain KRE1 (second series), active compounds read low 1.01 | S. cerevisiae deletion strains, locus YNL322C, strain KRE1, active compounds read low 1 and 0.958 | S. cerevisiae deletion strains, locus YNR049C, strain mso1, active compounds read low 0.996 | S. cerevisiae deletion strains, locus YNR052C, strain pop2, active compounds read low 1.01 | S. cerevisiae deletion strains, locus YOL006C, strain TOP1, active compounds read low 0.983 | S. cerevisiae deletion strains, locus YOL012C, strain htz1 0.964 | S. cerevisiae deletion strains, locus YOL147C, strain pex11, active compounds read low 1.01 | S. cerevisiae deletion strains, locus YOR001W, strain rrp6, active compounds read low 0.96 | S. cerevisiae deletion strains, locus YOR061W, strain CKA2, active compounds read low 1.01 | S. cerevisiae deletion strains, locus YOR069W, strain VPS5, active compounds read low 0.995 | S. cerevisiae deletion strains, locus YOR070C, strain gyp1, active compounds read low 0.986 | S. cerevisiae deletion strains, locus YOR080W, strain dia2, active compounds read low 1.01 | S. cerevisiae deletion strains, locus YOR083W, strain WHI5 (second series), active compounds read low 0.98 | S. cerevisiae deletion strains, locus YOR083W, strain WHI5, active compounds read low 0.971 | S. cerevisiae deletion strains, locus YOR106W, strain vam3, active compounds read low 0.968 | S. cerevisiae deletion strains, locus YOR136W, strain idh2, active compounds read low 1.02 | S. cerevisiae deletion strains, locus YOR144C, strain elg1, active compounds read low 1.01 | S. cerevisiae deletion strains, locus YOR184W, strain ser1, active compounds read low 1.08 | S. cerevisiae deletion strains, locus YOR231W, strain MKK1, active compounds read low 0.986 | S. cerevisiae deletion strains, locus YOR265W, strain rbl2, active compounds read low 1 | S. cerevisiae deletion strains, locus YOR270C, strain vph1, active compounds read low 0.898 | S. cerevisiae deletion strains, locus YOR290C, strain snf2, active compounds read low 1.01 | S. cerevisiae deletion strains, locus YOR316C, strain cot1, active compounds read low 1.02 | S. cerevisiae deletion strains, locus YPL051W, strain arl3, active compounds read low 1 | S. cerevisiae deletion strains, locus YPL055C, strain LGE1, active compounds read low 1.01 | S. cerevisiae deletion strains, locus YPL078C, strain atp4, active compounds read low 1.01 | S. cerevisiae deletion strains, locus YPL106C, strain sse1, active compounds read low 0.999 | S. cerevisiae deletion strains, locus YPL240C, strain hsp82, active compounds read low 0.985 | S. cerevisiae deletion strains, locus YPL241C, strain CIN2, active compounds read low 0.999 | S. cerevisiae deletion strains, locus YPL256C, strain CLN2, active compounds read low 1.01 | S. cerevisiae deletion strains, locus YPR119W, strain clb2, active compounds read low 1 | S. cerevisiae deletion strains, locus YPR141C, strain kar3, active compounds read low 1.01 | S. cerevisiae deletion strains, locus YPR163C, strain tif3, active compounds read low 1.01 | S. cerevisiae deletion strains, locus YPR167C, strain met16, active compounds read low 1.01 | S. cerevisiae deletion strains, strain wtn01, active compounds read low 1.02 | S. cerevisiae strains, strain wild type, active compounds read low 0.992
